Test results: PubChem BioAssay (NCATS)
Values joined by “and” are separate entries in the source; they are usually repeats but may differ in a detail not shown here. Equal values may be shown once. Results filed as inconclusive are left out. Unmarked numbers belong to inactive results. Active and inactive are the calls of the source. The call rests on the fitted dose curve; in most records, active means well fitted cell-killing curve with a large enough effect; inconclusive means small, poorly fitted or top-dose-only effect, or effect the other way; inactive means no such curve, though single readings can be large or run the other way.

Assay: Viability qHTS for spleen associated tyrosine kinase inhibitor (SYKi) drug resistant MV4-11 cells (AID 1963824); further: nearly all actives have a fitted effect of over 35% in size
Settings: SYKi-resistant MV4-11 viability, CellTiter-Glo, 72 h; series mostly up to 45 µM; viability, % of control: at the top concentration
How it was run: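 CellTiter-Glo luminescence, read 10 min after reagent addition, reports viability after a 72 hr compound exposure. Cells are an MV4-11 line made resistant to SYK inhibition, seeded at 500 per well onto compound-containing plates.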
Potency means the concentration at half of the fitted maximal effect.

SMILES	Potency	viability, % of control
CSCC[C@H](NC(=O)[C@H](CO)NC(=O)[C@H](CCC(=O)O)NC(C)=O)C(=O)N[C@H](C=O)CC(=O)O	1.5 µM (active)	–
COc1ccc(S(=O)(=O)Nc2c(C)cc(C)cc2C)cc1	20.6 µM (active)	–
Cc1cnc(-c2ccccc2C(C)C)nc1NCc1ccc(-n2ccnn2)cc1	16.4 µM (active) and 14.8 µM (active)	–
Nc1cccc(CNC(=O)c2ccc(Oc3ccc(OCc4cccc(F)c4)cc3)nc2)c1	16.4 µM (active)	–
Cc1nc2cc(-c3cc(F)cc(C#N)c3)ccc2s1	–	81.3%
O=C1NC(Cc2c[nH]c3ccccc23)C(=O)NC1Cc1c[nH]c2ccccc12 (stereo not given)	–	79.4%
C#CCOc1ccc2c(c1)c(-c1ccc(C(C)C)cc1)nc(=O)n2C(C)C	9.2 µM (active)	–
O=C1NC(=O)/C(=C\c2ccc3c(c2)OC(F)(F)O3)S1	14.6 µM (active)	–
CCCCCCCCn1cc(CN(CC)CC)c2cc(-c3cnc(N)nc3)ccc21	2.59 µM (active)	–
CCOC(=O)C1=CCCCC1S(=O)(=O)Nc1ccc(F)cc1Cl (stereo not given)	16.6 µM (active)	–
COC1C(=O)CCC2(CO2)C1(O)C1(C)OC1CC=C(C)C (stereo not given)	–	48.1%
CCC(C)C(=O)OC1CC(O)C23C4OCC5(C(O)CC2C1(C)C(O)O4)C3C(=O)C(O)C1(C)C(O)(c2ccoc2)CC2OC251 (stereo not given)	0.432 µM (active)	–
CC(C)(c1ccc(O)cc1)c1ccc(O)cc1	27.9 µM (active)	–
C=C(C(=O)O)[C@@H]1CC=C2CCC[C@H](C)[C@@]2(C)C1	–	72.7%
O=C1Cc2c([nH]c3ccc(Br)cc23)-c2ccccc2N1	5.8 µM (active)	–
C=C(C)C(=O)OC1CC2(C)OC(=CC2=O)C(=C)CC2OC(=O)C(COC)C12 (stereo not given)	1.61 µM (active)	–
OC[C@@]1(O)CO[C@@H](OC[C@H]2O[C@@H](OCc3ccccc3)[C@H](O)[C@@H](O)[C@@H]2O)[C@@H]1O	–	104% [at 17.3 µM]
CN(C)c1ccc2c(c1)OC(N)=C(C#N)C2c1cccc(C(F)(F)F)c1 (stereo not given)	0.184 µM (active)	–

SMILES	Potency	viability, % of control
CCNC(=O)N1CCN(CCCC(c2ccc(F)cc2)c2ccc(F)cc2)CC1	18.8 µM (active)	–
O=C(O)Cc1cn([C@@H]2OC[C@@H](O[C@@H]3O[C@H](CO)[C@@H](O)[C@H](O)[C@H]3O)[C@H](O)[C@H]2O[C@@H]2O[C@H](CO)[C@@H](O)[C@H](O)[C@H]2O)c2ccccc12	–	90.6% [at 17.3 µM]
CC(C)C(=O)OC[C@H]1O[C@H](O[C@H]2O[C@H](CO)[C@@H](O)[C@H](O)[C@H]2O)[C@H](O)[C@@H](O)[C@@H]1O	–	109% [at 17.3 µM]
CN(CC(=O)N(Cc1ccc(C2CCCCC2)cc1)c1ccc(C(=O)O)cc1)S(=O)(=O)c1c(F)c(F)c(F)c(F)c1F	1.03 µM (active)	–
CC(=O)OC1C(C)C2C(OC3OC(CO)C(O)C(O)C3O)OC=C(C(=O)O)C2C1OC(=O)c1ccccc1 (stereo not given)	–	110% [at 17.3 µM]
CC1CC(=O)C2=C(O1)OC1(C)CCC3C(C)(C)C4OC4C(=O)C3(C)C1C2 (stereo not given)	–	87.9%
CC(=O)NCCNc1cc(Cl)nn2c(-c3cccc(S(=O)(=O)N(C)C)c3)c(C)nc12	1.64 µM (active)	–
CC1(C)CC[C@]2(C(=O)O[C@@H]3O[C@H](CO)[C@@H](O)[C@H](O)[C@H]3O)CC[C@]3(C)C(=CCC4[C@@]5(C)C[C@@H](O)[C@H](O)[C@@](C)(CO)C5[C@H](O)C[C@]43C)C2C1 (stereo not given in full)	–	87.9% [at 17.3 µM]
COc1ccccc1Oc1c(NS(=O)(=O)c2ccc(C)cn2)nc(-c2ccncc2)nc1OC	–	79.1%
O=C(O)c1ccc(NC(=O)[C@H](CC2CCCC2)n2cnc(C(F)(F)F)c2)nc1	2.91 µM (active)	–
CN[C@@H]1[C@H](O[C@H]2[C@H](O[C@@H]3[C@@H](O)[C@H](O)[C@@H](N=C(N)N)[C@H](O)[C@H]3N=C(N)N)O[C@@H](C)[C@]2(O)CO)O[C@@H](CO)[C@H](O)[C@H]1O	–	93.4%
CCCCCCCCCCCCCC#CC(=O)[C@@H]1COC(C)(C)N1C(=O)OC(C)(C)C	–	69.9%
O=C1CCCC2=C1C1(CCCC1)N=C(Nc1nc3ccccc3o1)N2	3.66 µM (active)	–
COc1cc2nc(N3CCN(C)CC3)nc(NC3CCN(Cc4ccccc4)CC3)c2cc1OC	3.26 µM (active)	–
COC(CCc1ccc(O)cc1)CC(=O)CCc1ccc(O)cc1 (stereo not given)	14.3 µM (active)	–
CC[C@H](C(=O)Nc1ccccc1N1CCCC1)c1ccccc1	23.1 µM (active)	–
CC(N)C1CCC(C(=O)Nc2ccncc2)CC1 (stereo not given)	–	89.5%
